Screen size: about 5,500 compounds; about 2,000 (36%) were called active. Roughly 18% stayed inconclusive and do not appear here. Cut-off read from the data, not from the text of the source: active = normalized growth mostly below about 0.91 (no sharp cut-off); inconclusive = no clear call, values can overlap the other calls; inactive = mostly above about 0.92. This is one part of the list.
Assay: chemical genetic growth profiling, strain panel (AID 1159580);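 note: tested at 20 µM; growth read once vehicle control cultures reached saturation at 30 °C; 1 = growth at the plate median or of vehicle wells; lower values mean less growth of the strain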
Conditions: growth OD

Measured: normalized growth

CC(=O)Oc1c(C)cccc1C(=O)O
inactive: S. cerevisiae deletion strains, locus YJR043C, strain POL32, active compounds read low 1 | S. cerevisiae deletion strains, locus YJR075W, strain HOC1, active compounds read low 1.01 | S. cerevisiae deletion strains, locus YKL009W, strain mrt4, active compounds read low 0.975 | S. cerevisiae deletion strains, locus YKL068W, active compounds read low 0.995 | S. cerevisiae deletion strains, locus YKL085W, strain MDH1 (second series), active compounds read low 1 | S. cerevisiae deletion strains, locus YKL085W, strain MDH1, active compounds read low 1 | S. cerevisiae deletion strains, locus YKL160W, strain elf1, active compounds read low 0.994 | S. cerevisiae deletion strains, locus YKL190W, strain CNB1, active compounds read low 1.01 | S. cerevisiae deletion strains, locus YKR001C, strain vps1, active compounds read low 1.02 | S. cerevisiae deletion strains, locus YKR026C, strain gcn3, active compounds read low 0.986 | S. cerevisiae deletion strains, locus YKR091W, strain srl3, active compounds read low 1.02 | S. cerevisiae deletion strains, locus YLL001W, strain dnm1, active compounds read low 0.986 | S. cerevisiae deletion strains, locus YLL026W, active compounds read low 1.01 | S. cerevisiae deletion strains, locus YLL041C, strain sdh2, active compounds read low 0.991 | S. cerevisiae deletion strains, locus YLR027C, strain aat2, active compounds read low 0.989 | S. cerevisiae deletion strains, locus YLR039C, strain RIC1, active compounds read low 1 | S. cerevisiae deletion strains, locus YLR058C, strain SHM2, active compounds read low 1.01 | S. cerevisiae deletion strains, locus YLR102C, strain apc9, active compounds read low 1.01 | S. cerevisiae deletion strains, locus YLR221C, strain rsa3, active compounds read low 1.02 | S. cerevisiae deletion strains, locus YLR258W, strain gsy2, active compounds read low 0.999 | S. cerevisiae deletion strains, locus YLR262C, strain YPT6 (second series), active compounds read low 1.03 | S. cerevisiae deletion strains, locus YLR262C, strain YPT6, active compounds read low 1.05 | S. cerevisiae deletion strains, locus YLR268W, strain sec22, active compounds read low 1.01 | S. cerevisiae deletion strains, locus YLR320W, strain mms22, active compounds read low 1.03 | S. cerevisiae deletion strains, locus YLR330W, strain CHS5, active compounds read low 1 | S. cerevisiae deletion strains, locus YLR342W, strain FKS1 (second series), active compounds read low 1.02 | S. cerevisiae deletion strains, locus YLR342W, strain FKS1, active compounds read low 1 | S. cerevisiae deletion strains, locus YLR357W, strain rsc2, active compounds read low 1.04 | S. cerevisiae deletion strains, locus YLR370C, strain arc18, active compounds read low 0.992 | S. cerevisiae deletion strains, locus YLR371W, strain rom2, active compounds read low 1.01 | S. cerevisiae deletion strains, locus YLR384C, strain iki3, active compounds read low 1.01 | S. cerevisiae deletion strains, locus YLR418C, strain cdc73, active compounds read low 1.03 | S. cerevisiae deletion strains, locus YML016C, strain PPZ1, active compounds read low 1.02 | S. cerevisiae deletion strains, locus YML032C, strain rad52, active compounds read low 1.02 | S. cerevisiae deletion strains, locus YML120C, strain ndi1, active compounds read low 1.02 | S. cerevisiae deletion strains, locus YML124C, strain tub3, active compounds read low 1.01 | S. cerevisiae deletion strains, locus YMR058W, strain fet3, active compounds read low 1.02 | S. cerevisiae deletion strains, locus YMR078C, strain ctf18, active compounds read low 1.02 | S. cerevisiae deletion strains, locus YMR125W, strain sto1, active compounds read low 1 | S. cerevisiae deletion strains, locus YMR129W, active compounds read low 1.02 | S. cerevisiae deletion strains, locus YMR205C, strain PFK2, active compounds read low 0.986 | S. cerevisiae deletion strains, locus YMR223W, strain ubp8, active compounds read low 1.01 | S. cerevisiae deletion strains, locus YMR231W, strain pep5, active compounds read low 1.01 | S. cerevisiae deletion strains, locus YMR263W, strain SAP30, active compounds read low 1.01 | S. cerevisiae deletion strains, locus YMR307W, strain GAS1, active compounds read low 1.05 | S. cerevisiae deletion strains, locus YNL067W, strain RPL9B, active compounds read low 1.01 | S. cerevisiae deletion strains, locus YNL071W, strain lat1, active compounds read low 1.02 | S. cerevisiae deletion strains, locus YNL128W, strain TEP1, active compounds read low 1.01 | S. cerevisiae deletion strains, locus YNL153C, strain GIM3, active compounds read low 1.01 | S. cerevisiae deletion strains, locus YNL209W, strain ssb2, active compounds read low 1.01 | S. cerevisiae deletion strains, locus YNL233W, strain BNI4, active compounds read low 1.01 | S. cerevisiae deletion strains, locus YNL248C, strain rpa49, active compounds read low 1.01 | S. cerevisiae deletion strains, locus YNL250W, strain rad50, active compounds read low 1.02 | S. cerevisiae deletion strains, locus YNL271C, strain bni1, active compounds read low 1.01 | S. cerevisiae deletion strains, locus YNL298W, strain CLA4, active compounds read low 0.987 | S. cerevisiae deletion strains, locus YNL307C, strain MCK1, active compounds read low 1.02 | S. cerevisiae deletion strains, locus YNL322C, strain KRE1 (second series), active compounds read low 1.01 | S. cerevisiae deletion strains, locus YNL322C, strain KRE1, active compounds read low 1.01 | S. cerevisiae deletion strains, locus YNR049C, strain mso1, active compounds read low 0.978 | S. cerevisiae deletion strains, locus YNR052C, strain pop2, active compounds read low 1.01 | S. cerevisiae deletion strains, locus YOL006C, strain TOP1, active compounds read low 1.02 | S. cerevisiae deletion strains, locus YOL012C, strain htz1 1.54 | S. cerevisiae deletion strains, locus YOL147C, strain pex11, active compounds read low 1.01 | S. cerevisiae deletion strains, locus YOR001W, strain rrp6, active compounds read low 1.01 | S. cerevisiae deletion strains, locus YOR061W, strain CKA2, active compounds read low 1 | S. cerevisiae deletion strains, locus YOR069W, strain VPS5, active compounds read low 1.01 | S. cerevisiae deletion strains, locus YOR070C, strain gyp1, active compounds read low 0.99 | S. cerevisiae deletion strains, locus YOR080W, strain dia2, active compounds read low 0.999 | S. cerevisiae deletion strains, locus YOR083W, strain WHI5, active compounds read low 1.01 | S. cerevisiae deletion strains, locus YOR106W, strain vam3, active compounds read low 1.01 | S. cerevisiae deletion strains, locus YOR136W, strain idh2, active compounds read low 1.02 | S. cerevisiae deletion strains, locus YOR144C, strain elg1, active compounds read low 1.02 | S. cerevisiae deletion strains, locus YOR184W, strain ser1, active compounds read low 1.01 | S. cerevisiae deletion strains, locus YOR265W, strain rbl2, active compounds read low 0.993 | S. cerevisiae deletion strains, locus YOR270C, strain vph1, active compounds read low 1.06 | S. cerevisiae deletion strains, locus YOR290C, strain snf2, active compounds read low 0.99 | S. cerevisiae deletion strains, locus YOR316C, strain cot1, active compounds read low 1.02 | S. cerevisiae deletion strains, locus YPL051W, strain arl3, active compounds read low 1 | S. cerevisiae deletion strains, locus YPL055C, strain LGE1, active compounds read low 1.03 | S. cerevisiae deletion strains, locus YPL078C, strain atp4, active compounds read low 1.02 | S. cerevisiae deletion strains, locus YPL106C, strain sse1, active compounds read low 1.06 | S. cerevisiae deletion strains, locus YPL240C, strain hsp82, active compounds read low 0.973 | S. cerevisiae deletion strains, locus YPL241C, strain CIN2, active compounds read low 0.986 | S. cerevisiae deletion strains, locus YPR119W, strain clb2, active compounds read low 1 | S. cerevisiae deletion strains, locus YPR141C, strain kar3, active compounds read low 1 | S. cerevisiae deletion strains, locus YPR163C, strain tif3, active compounds read low 1.01 | S. cerevisiae deletion strains, locus YPR167C, strain met16, active compounds read low 1.01 | S. cerevisiae deletion strains, strain wtn01, active compounds read low 1 | S. cerevisiae strains, strain wild type, active compounds read low 0.993

Reference: PubChem BioAssay AID1159580 (chemical genetic matrix, 2015)
